Measurements as given in PMC12214610.

Biological target: Heat shock cognate 71 kDa protein (UniProt P11142)
Sequence (P11142 whole entry): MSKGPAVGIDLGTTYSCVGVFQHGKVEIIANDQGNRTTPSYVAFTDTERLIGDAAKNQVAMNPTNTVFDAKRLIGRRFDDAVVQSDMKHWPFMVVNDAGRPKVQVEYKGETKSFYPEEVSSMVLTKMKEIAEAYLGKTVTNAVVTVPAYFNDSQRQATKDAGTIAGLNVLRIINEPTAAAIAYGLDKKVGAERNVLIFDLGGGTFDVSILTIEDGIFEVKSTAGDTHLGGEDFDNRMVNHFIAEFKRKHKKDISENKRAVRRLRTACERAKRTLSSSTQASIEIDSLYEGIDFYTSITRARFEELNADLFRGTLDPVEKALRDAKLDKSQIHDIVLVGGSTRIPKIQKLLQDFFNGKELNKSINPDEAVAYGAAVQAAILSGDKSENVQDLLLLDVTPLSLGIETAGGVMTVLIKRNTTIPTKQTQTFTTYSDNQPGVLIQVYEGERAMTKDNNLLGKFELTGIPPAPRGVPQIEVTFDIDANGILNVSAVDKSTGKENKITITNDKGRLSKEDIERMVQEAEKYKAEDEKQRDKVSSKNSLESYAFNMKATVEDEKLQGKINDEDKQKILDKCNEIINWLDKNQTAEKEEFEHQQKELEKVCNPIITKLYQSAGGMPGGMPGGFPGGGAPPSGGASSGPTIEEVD

Glyceraldehyde-3-phosphate dehydrogenase, P04406, sequence (P04406 whole entry): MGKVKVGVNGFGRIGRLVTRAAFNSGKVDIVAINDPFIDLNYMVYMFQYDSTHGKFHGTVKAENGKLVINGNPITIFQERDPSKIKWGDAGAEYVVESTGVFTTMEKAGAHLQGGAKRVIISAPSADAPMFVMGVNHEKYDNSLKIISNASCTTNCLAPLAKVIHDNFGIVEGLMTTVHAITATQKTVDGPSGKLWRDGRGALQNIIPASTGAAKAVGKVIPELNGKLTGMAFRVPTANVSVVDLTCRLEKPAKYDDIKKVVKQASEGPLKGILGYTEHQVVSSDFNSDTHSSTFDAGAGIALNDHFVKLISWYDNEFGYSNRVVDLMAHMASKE

Listed as a hit, yes:
Heat shock 70 kDa protein 4L, O95757
Thioredoxin, P10599
Glyceraldehyde-3-phosphate dehydrogenase, P04406
